Source: PubChem BioAssay AID2501 (Southern Research Specialized Biocontainment Screening …, 2010)
Hit rate of the full screen: of about 2,200 compounds, about 1,200 (55%) were called active. The set was probably picked from earlier hits. The list shows a part of the results. A number with no mark means an inactive call. The limit is not given here; nearly all actives have IC50 up to about 92 µM.

Experiment: counter assay for TAg ATPase ADP read-out – biochemical, ADP-Hunter, fluorescence, counter-screen (AID 2501);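 also: purified T antigen ATPase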;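 as to inhibition: 0% = enzyme with vehicle and 100% = reference inhibitor wells; higher means more inhibition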
Conditions: series mostly up to 100 µM

| Compound | IC50 | inhibition |
| --- | --- | --- |
| COc1cc(/C=N\Nc2cc(=O)n(C)c(=O)n2C)ccc1O | 4.97 µM (active) |  |
| COc1ccc(NC(=S)N/N=C/c2ccc(F)c(F)c2)cc1 | 23.4 µM (active) |  |
| COc1cc(/C=C2\S/C(=N/S(=O)(=O)c3ccc(C)cc3)NC2=O)c([N+](=O)[O-])cc1OC | inactive |  |
| OC1CN=C2CCCc3c2n(c2ccc(Cl)cc32)C1 (stereo not given) | inactive |  |
| O=C(CCc1ccc(O)c(O)c1)N/N=C/c1cc2c(cc1[N+](=O)[O-])OCO2 | inactive |  |
| Cc1cc(C(=O)c2cccs2)c(N)s1 | 32.8 µM (active) |  |
| Oc1ccc(O)c(-c2cnns2)c1 | 28.1 µM (active) |  |
| COc1ccc(-c2nnc(SC(C)C(=O)Nc3c(C)n(C)n(-c4ccccc4)c3=O)o2)cc1 (stereo not given) | inactive |  |
| CCOc1ccc(OCCC(=O)OCC(=O)N2CCN(S(=O)(=O)c3ccc(C)cc3)CC2)cc1 | 10.1 µM (active) |  |
| O=C(C1=C[C@@H](c2ccc(Br)cc2)C[C@@H](OCCCCO)O1)N1CCOCC1 | inactive |  |
| Cc1cc(SCC(=O)c2ccccc2)nc(C)n1 | inactive |  |
| O=C(O)CC(C(=O)O)n1nc(-c2ccccc2)cc1-c1ccccc1 (stereo not given) | inactive |  |
| O=C(O)CSc1cc(NS(=O)(=O)c2ccc(Cl)cc2)c2ccccc2c1O | inactive |  |
| CCOC(=O)c1sc(N)nc1C(C)C | inactive |  |
| O=c1cc(CSc2ccc(Cl)cc2)[nH]c2[nH]n(-c3ccccc3)c(=O)c12 | 16.2 µM (active) |  |
| O=C(C1CCCN(S(=O)(=O)c2cccc3nonc23)C1)N1CCN(c2ccccc2)CC1 (stereo not given) | inactive |  |
| O=C(c1ccc(CNS(=O)(=O)c2ccccc2)cc1)N1CCN(Cc2ccccc2)CC1 | inactive |  |
| COc1cc(/C=C2\SC(=S)N(NS(=O)(=O)c3ccccc3)C2=O)ccc1O | 12.1 µM (active) |  |
| CCOc1cc(/C=N/NC(=O)CSc2cccc3cccnc23)ccc1O | 3.48 µM (active) |  |
| N=c1c[n+](N2CCOCC2)[n-]o1 | inactive |  |
| Oc1ccc(/C=N/NC(=S)Nc2cccnc2)cc1 | 0.9 µM (active) |  |
| COc1cccc2c(=O)n(CC(=O)Nc3ccccc3F)ccc12 | inactive |  |

| Compound | IC50 | inhibition |
| --- | --- | --- |
| Cc1ccc(-n2c(-c3cc(-c4ccco4)[nH]n3)n[nH]c2=S)c(Br)c1 | inactive |  |
| COc1ccc(-n2c(=O)c3c4c(sc3n3c(=S)[nH]nc23)CCC4)cc1 | 12 µM (active) |  |
| N/C(=N\N=C\c1ccc(O)c(O)c1)c1nonc1N | 14 µM (active) |  |
| Cc1ccsc1/C=C1/C(=O)NN(c2ccccc2)C1=O | 1.75 µM (active) |  |
| CCn1c(SCc2ccc(C(=O)Nc3nccs3)cc2)nnc1-c1ccc(NC(C)=O)cc1 | inactive |  |
| CCCOc1ccc(Cc2nn3c(=O)/c(=C/c4ccco4)sc3nc2=O)cc1 | inactive |  |
| O=[N+]([O-])c1cccnc1SCc1ccccc1 | inactive |  |
| C=CCOc1ccc(C2NC(=S)NC(c3ccccc3)=C2C(C)=O)cc1OC (stereo not given) | inactive |  |
| COc1ccccc1CN(C(=O)CNC(=O)c1ccco1)C(C(=O)NCC1CCCO1)c1ccc(OC)c(OC)c1 (stereo not given) | inactive |  |
| CCOc1ccc(NCc2cccn2-c2nnc(N3CCC(C(=O)NCCCN4CCCCC4C)CC3)s2)cc1 (stereo not given) | 6.99 µM (active) |  |
| CNC(=O)CS(=O)CC(=O)Nc1cc(OCCOC)c(Cl)cc1Cl (stereo not given) | inactive |  |
| Oc1ccc(-c2nc3cnccn3c2Nc2ccc3c(c2)OCCO3)cc1 | 3.53 µM (active) |  |
| CC1(C)CC(=O)C(C=Nc2ccc(O)cc2)=C(O)C1 | 2.78 µM (active) |  |
| O=C(COc1ncnc2sccc12)N1CCN(c2ccccc2)CC1 | inactive |  |
| COc1ccccc1NC(=O)c1c(NC(=O)CCC(=O)O)sc2c1CCCCC2 | inactive |  |
| CC(C)C(=O)c1ccc(O)c(O)c1 | 1.71 µM (active) |  |
| CC(=O)c1ccc2c(c1)C1C=CCC1C(C(=O)O)N2 (stereo not given) | inactive |  |
| c1csc(CN2CCOCC2)c1 | inactive |  |
| COc1cc(/C=C2/C(=O)ON=C2c2ccccc2)ccc1O | 14.4 µM (active) |  |
| O=C(Nc1cccc(N2C(=O)C=CC2=O)c1)c1cccs1 | inactive |  |
| CCCCSc1cc(C)nc(N)n1 | inactive |  |
| CCOC(=O)C1CCN(c2ncnc3c2nnn3Cc2ccccc2Cl)CC1 | inactive |  |

| Compound | IC50 | inhibition |
| --- | --- | --- |
| CCCCOC(=O)c1ccc(NC(=O)CSc2nnnn2C)cc1 | inactive |  |
| O=C1NC(=Nc2ccc(O)cc2)S/C1=C/c1ccco1 | 5.16 µM (active) |  |
| CCCCNC(=O)c1sc(=S)n2c1[nH]c(=O)c1ccccc12 | 57.9 µM (active) |  |
| CCN(CC)S(=O)(=O)c1ccc(N/N=C/c2ccc(O)cc2)nc1 | 4.57 µM (active) |  |
| COc1cc(/C=C2\CCc3c2nc2ccccc2c3C(=O)O)cc(OC)c1OC | inactive |  |
| CCNC(=S)Nc1cc(OCC)c(N2CCOCC2)cc1OCC | 4.1 µM (active) |  |
| Cc1cccc(-n2c3nc(=O)[nH]c(=O)c-3cc3cc([N+](=O)[O-])ccc32)c1 | inactive |  |
| Oc1ccc(/C=N/Nc2ncnc3c2ncn3Cc2ccccc2)cc1O | 10.1 µM (active) |  |
| N#CCn1c(CCl)nc2ccccc2c1=O | inactive |  |
| CC1(OC(=O)CCc2ccccc2)C(=O)C=C2C=C(c3ccc(C#N)cc3)N(Cc3ccco3)C=C2C1=O (stereo not given) | inactive |  |
| CCOC(=O)NC(=O)C(=CNc1cccc(C)c1)C(=O)NC(=O)OCC | inactive |  |
| Oc1ccc(/C=C/c2cc(O)cc(O)c2)cc1 | 11.3 µM (active) |  |
| CC(=O)N(C1=C(Cl)C(=O)c2ccccc2C1=O)c1ccc(C(=O)O)cc1 |  | 13.6% [at 50 µM] |
| COc1cc(/C(C)=N/NC(=O)CSc2nnc(C)s2)ccc1O | 8.44 µM (active) |  |
| COc1cc(/C=N\NC(=O)CNC(=O)c2cccc([N+](=O)[O-])c2)ccc1O | 2.18 µM (active) |  |
| Cn1cccc1/C=N/NC(=O)c1cccc(OC(F)(F)C(F)F)c1 | inactive |  |
| Oc1ccc(/C=N/Nc2cc(N3CCOCC3)nc(N3CCOCC3)n2)cc1O | 4.67 µM (active) |  |
| Cc1ccc(NC(=O)CN2C(=O)N/C(=C/c3cc(C)n(-c4ccc(C(=O)O)cc4)c3C)C2=O)cc1 | inactive |  |
| CCOC(CNC(=O)C1CCN(S(=O)(=O)c2ccc3nc4c(c(C(=O)O)c3c2)CCCCC4)CC1)OCC | inactive |  |
| N#CSCC(=O)c1cccc2ccccc12 | inactive |  |
| COc1ccc(C)cc1NC(=O)COC(=O)c1ccc([N+](=O)[O-])o1 | inactive |  |
